Compounds with a hit are over-represented: about 27% of the library has one in this group of screens.
CYP2C19 inhib – blocks human cytochrome P450 2C19. inhibition, % at 5 µM. hit rate 21% among 96,000. P33261. AID 778. CYP2C19 Supersomes, luciferin-H EGE luminescence, 30 min;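 active = CYP2C19 inhibition above a set limit at 5 µM in the primary screen, cut at about 50% in these data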
Target sequence (P33261 whole entry, looked up): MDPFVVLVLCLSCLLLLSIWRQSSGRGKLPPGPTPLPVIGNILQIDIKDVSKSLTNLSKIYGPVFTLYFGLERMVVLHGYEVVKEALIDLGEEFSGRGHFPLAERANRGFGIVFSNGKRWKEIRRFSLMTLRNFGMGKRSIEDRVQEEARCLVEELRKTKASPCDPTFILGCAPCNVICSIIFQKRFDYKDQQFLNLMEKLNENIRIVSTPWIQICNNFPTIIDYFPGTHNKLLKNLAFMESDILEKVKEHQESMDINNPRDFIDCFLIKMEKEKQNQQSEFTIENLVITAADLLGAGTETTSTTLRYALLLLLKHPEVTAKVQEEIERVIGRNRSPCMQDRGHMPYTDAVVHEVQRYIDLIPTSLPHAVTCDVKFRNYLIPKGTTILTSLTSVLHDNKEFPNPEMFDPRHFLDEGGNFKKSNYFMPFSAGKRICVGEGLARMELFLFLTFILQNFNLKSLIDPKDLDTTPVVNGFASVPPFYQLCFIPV
Pyk2 oligo antag – Pyk2 (human) oligomerization antagonism. z-score (the deposit names both 25 µM and 10 µM). hit rate 0.83% among 99,000. AID 1347419. Q293 cells, Pyk2 FERM NanoBiT luminescence; hits give low values;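 active = Z-score of -3 or lower, scaled per plate to the spread of control and sample wells; inactive = z-score above -3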;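 also: negative z-score means lost luminescence so less FERM oligomerization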
CYP2C9 activ – activators of human CYP2C9 | hit rate 1.4% among 96,000 | AID 1024 | recombinant CYP2C9, luciferin-H conversion, luminescence; hits give high values; factor 1 = untreated enzyme, 0 = blocked | activation factor at 5 µM;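 active = activation factor of 2 or more for CYP2C9 at a 5 µM dose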
CYP2C9 inhib – human CYP2C9 inhibition; P11712; CYP2C9 Supersomes, luciferin-H conversion, luminescence; inhibition, % at 5 µM; hit rate 20% among 96,000; AID 777;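 active = blocking of liver enzyme CYP2C9 beyond about 50% at 5 µM, limit read from the data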
Cav3 T inh – human Cav3.2 channel inhibition, primary screen; O95180; hit rate 4% among 100,000; Cav3.2-expressing cells, Fluo-4 calcium fluorescence FDSS; hits give low values; B-score at 10 µM;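 active = single-dose well whose peak fluorescence ratio is a statistical outlier from its plate by either plate-standardised score or position-corrected B-score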
CYP2C19 activ – cytochrome P450 2C19 (human) activation. recombinant CYP2C19, luciferin-H EGE luminescence; hits give high values; 0 = fully inhibited enzyme, 1 = untreated enzyme. 96,000 tested, under 10 active. P33261. activation factor at 5 µM;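 active = activation factor of at least 2 at 5 µM in the primary screen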
Large screens that a line does not name were inactive.

O=C(c1ccccc1)c1ccc(N2CCOCC2)c(F)c1	CYP2C19 inhib 67
Cc1[nH]nc2c1C(c1ccc(-c3ccccc3C#N)o1)C(C#N)=C(N)O2 (stereo unspecified)	CYP2C19 inhib 68, CYP2C9 inhib 93, Cav3 T inh -4.4
O=C(CN(Cc1ccco1)C(=O)c1cc(=O)[nH]c2ccccc12)Nc1ccccc1Br	none (no result: CYP2C19 inhib, CYP2C9 activ, CYP2C9 inhib, CYP2C19 activ)
Cc1nnsc1C(=O)NC1CCCCC1	none
CCOC(=O)Cc1csc(NC(=O)c2ccc(NC(C)=O)cc2)n1	none (no result: CYP2C19 inhib, CYP2C9 activ, CYP2C9 inhib, CYP2C19 activ)
CCOc1ccc(NS(=O)(=O)c2ccc(NS(C)(=O)=O)cc2)cc1	CYP2C9 inhib 64
O=C(COc1ccc(Br)cc1)NCc1ccccn1	CYP2C19 inhib 64.9
CC(C)CC(CO)N1CCN(C(=O)c2ccccc2)CCC1=O (stereo unspecified)	none (no result: CYP2C19 inhib, Pyk2 oligo antag, CYP2C9 activ, CYP2C9 inhib, CYP2C19 activ)
Cc1csc(NC(=O)c2cccc(Cn3nc(C)c(Br)c3C)c2)n1	CYP2C19 inhib 93.4, CYP2C9 inhib 90.0, Cav3 T inh -3.7
CCN(CC)CCOC(=O)c1ccc2c(c1)OCCO2	none
Nc1nnc(SCC(=O)Nc2cc(C(F)(F)F)ccc2N2CCOCC2)s1	CYP2C19 inhib 77.5, CYP2C9 inhib 77.0
CCCCC(CC)CNC(=O)C1C2C=CC(C2)C1C(=O)O (stereo unspecified)	none
O=C(NCc1cc(C(F)(F)F)cc(C(F)(F)F)c1)C1CC(c2c(Cl)cccc2Cl)=NO1 (stereo unspecified)	CYP2C19 inhib 62, CYP2C9 inhib 77 (no result: Pyk2 oligo antag)
CCCc1[nH]nc2c1C(c1ccc(O)c(OC)c1)C(C#N)=C(N)O2 (stereo unspecified)	CYP2C19 inhib 60 (no result: Cav3 T inh)
CN(c1ccc(OCC(=O)N2CCCCC2)cc1)S(=O)(=O)c1cccs1	CYP2C9 inhib 69
Cc1c(Cl)cccc1N1C(=O)C2ON(c3ccccc3)C(c3cccnc3)C2C1=O (stereo unspecified)	CYP2C19 inhib 56.4
COc1ccc(S(=O)(=O)N2CCC(N3CCN(c4ccccc4)CC3)CC2)cc1	none (no result: Pyk2 oligo antag, Cav3 T inh)
O=S(=O)(/N=C(/Nc1ccc(F)cc1F)c1ccc(Cl)cc1)c1ccccc1	none
O=S(=O)(c1ccccc1)N1CCN(c2ncnc3sc(-c4ccccc4)cc23)CC1	CYP2C19 inhib 82, CYP2C9 inhib 93
O=C(CSc1nnc(Cn2nnc(-c3ccccc3)n2)n1-c1ccccc1)Nc1ccccc1	none
CCc1cc2cccc(C)c2nc1SCC(=O)NNC(=O)c1ccco1	none
CCn1nc(C(=O)N[C@@H](CCSC)c2nc3ccccc3[nH]2)c2ccccc2c1=O	CYP2C19 inhib 63.6, CYP2C9 inhib 96.2
Cc1c(-c2cccs2)[n+](=O)c2c(n1[O-])CCCC2	none (no result: CYP2C19 inhib, CYP2C9 activ, CYP2C9 inhib, CYP2C19 activ)
Cc1cc(N2CCC(C)CC2)n2ncc(-c3ccccc3)c2n1	CYP2C9 inhib 70
COc1ccccc1CNC(=O)C1CC(c2ccccc2C(F)(F)F)=NO1 (stereo unspecified)	none (no result: CYP2C19 inhib, Pyk2 oligo antag, CYP2C9 activ, CYP2C9 inhib, CYP2C19 activ)
CCOC(=O)c1c(NC(=O)C2CCN(S(=O)(=O)c3cccs3)CC2)sc(C)c1C	none (no result: Cav3 T inh)
COC(=O)c1sc2ncn(-n3c(C)ccc3C)c(=O)c2c1C	none (no result: Cav3 T inh)
Cc1cc(S(=O)(=O)Nc2nc(CN3CCOCC3)nc3sc4c(c23)CCCC4)ccc1F	CYP2C19 inhib 59.8, CYP2C9 inhib 87.9 (no result: Cav3 T inh)
O=C(COC(=O)[C@H](Cc1ccccc1)N1C(=O)c2ccccc2C1=O)Nc1ccc2c(c1)OCO2	CYP2C19 inhib 81.1, CYP2C9 inhib 98.6
Cc1nn(C(C)c2n[nH]c(=S)n2-c2cccc(Cl)c2)c(C)c1[N+](=O)[O-] (stereo unspecified)	none (no result: CYP2C19 inhib, CYP2C9 activ, CYP2C9 inhib, CYP2C19 activ)
COc1ccc(S(=O)(=O)N(CC(=O)Nc2ccc3c(c2)OCO3)c2ccccc2OC)cc1	CYP2C9 inhib 71.8
COC(=O)CCCC1=CC2=CC(=O)C(C)(OC(=O)c3cccs3)C(=O)C2=CN1C1CC1 (stereo unspecified)	none (no result: CYP2C19 inhib, Pyk2 oligo antag, CYP2C9 activ, CYP2C9 inhib, CYP2C19 activ)
CC(C)Oc1cccc(-c2cc(C(=O)N3CCN(S(C)(=O)=O)CC3)c3ccccc3n2)c1	none
CSc1nc(C)cc(C)c1C#N	none
O=C(Nc1ccccc1)C1=C[C@@H](c2ccc3c(c2)OCO3)C[C@@H](OCCCCO)O1	none (no result: CYP2C19 inhib, Pyk2 oligo antag, CYP2C9 activ, CYP2C9 inhib, CYP2C19 activ)
Cc1cc2oc(=O)cc(CN3CCCCC3C)c2c(C)c1Cl (stereo unspecified)	CYP2C19 inhib 56
CCOC(=O)CN1C(=O)C(O)=C(C(C)=O)C1c1ccc(F)cc1 (stereo unspecified)	none
O=C1C=C(NC2CC2)C2(CCCCC2)O1	none
CCOC(=O)CC(=O)CSc1[nH]c(=O)cc(C)c1C#N	none
CCC(CO)[n+]1c(C)cc(/C=C2\Sc3ccccc3N2Cc2ccccc2)cc1C (stereo unspecified)	none (no result: CYP2C19 inhib, CYP2C9 activ, CYP2C9 inhib, Cav3 T inh, CYP2C19 activ)
COc1ccc(-n2nc(C(=O)NCC(=O)Nc3ccccn3)c3ccccc3c2=O)cc1	none
CN(C)CCNC(=O)Cn1nc(C(F)F)cc1C1CC1	none
COCCNC(=O)c1c(N)n(/N=C/c2cccs2)c2nc3ccccc3nc12	CYP2C9 inhib 61
COc1cc(-c2nnc(COC(=O)CSc3cc(C)c4ccccc4n3)o2)cc(OC)c1OC	none (no result: Cav3 T inh)
O=C(NCCOc1ccccc1)c1n[nH]c(=O)c2ccccc12	none
O=C(Cc1ccc(F)cc1)NCCc1ccc(F)cc1	CYP2C19 inhib 65, CYP2C9 inhib 52 (no result: Cav3 T inh)
CCn1c(SCc2nc3sc(C(=O)O)c(C)c3c(=O)[nH]2)nc2ccccc21	CYP2C9 inhib 55 (no result: Cav3 T inh)
O=C1Nc2ccccc2/C1=C/C(=O)c1cccs1	CYP2C9 activ 2.5
CCOC(=O)c1c(NC(=O)C(F)(OC)C(F)(F)F)sc(C(=O)N2CCCCC2)c1C (stereo unspecified)	CYP2C9 inhib 76 (no result: Cav3 T inh)
CCCc1[nH]nc2c1C(c1ccc(OC)c(Cn3nnc4ccccc43)c1)C(C#N)=C(N)O2 (stereo unspecified)	CYP2C9 inhib 62
CC1Cc2ccccc2N1C(=O)CN1C(=O)C(=O)N(Cc2ccccc2)C1=O (stereo unspecified)	none
Cc1ccc(S(=O)(=O)N(C#N)c2nc(C)cc(C)n2)cc1	none
Cc1cccc(N(CC(=O)N/N=C/c2ccc(OCC(=O)NCc3ccco3)cc2)S(C)(=O)=O)c1C	CYP2C19 inhib 77, CYP2C9 inhib 96
CC(=O)c1cccc(NC(=O)CN2C(=O)COc3ccc(Cl)cc32)c1	CYP2C9 inhib 62.2
CCCC(=O)Nc1ccc(NC(=O)c2ccco2)c(OC)c1	CYP2C9 inhib 71
O=C(Nc1ccc(N2CCOCC2)cc1)C1CCCN(S(=O)(=O)c2cccc(C(F)(F)F)c2)C1 (stereo unspecified)	CYP2C19 inhib 63
CC1CCN(CC(=O)N2c3ccccc3CCc3ccccc32)CC1	none (no result: CYP2C19 inhib, CYP2C9 activ, CYP2C9 inhib, CYP2C19 activ)

Screening results: PubChem BioAssay, several laboratories
